Compounds with a hit are over-represented: about 12% of the library has one in this group of screens.
L major viab: Leishmania major promastigote growth inhibition; inhibition, % at 10 µM; Leishmania major promastigotes, resazurin fluorescence viability; 9% of 200,000 active; AID 1063; in the data active = inhibition above about 50%;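 also: promastigotes grown with compound for 44 hours at 28 °C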
CHOP inh: inhibitors of CHOP induction in ER stress response | CHO-K1 CHOP-promoter luciferase, tunicamycin-induced, 15-18 h | inhibition, % at 10 µM | 3.8% of 220,000 active | AID 2732;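 active = compounds that reduced the stress-induced luciferase reporter signal by more than about 70% of percent inhibition, limit read from the data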;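 also: 0% = tunicamycin plus vehicle and 100% = wells without tunicamycin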
Arbovirus anti: blocks arbovirus infection; arbovirus infection cell-based antiviral screen; inhibition, % at 10 µM; 0.37% of 200,000 active; in the data active = inhibition above about 30%
WT yeast gro inh: growth inhibition of WT yeast, mitochondrial fusion screen; inhibition, % at 10 µM; 2.1% of 190,000 active; mitochondrial fusion phenotypic screen, WT strain; in the data active = inhibition above about 58%; tested in S. cerevisiae
* hit, by the source's call; . = not tested or not shown.

SMILES	L major viab	CHOP inh	Arbovirus anti	WT yeast gro inh
CCOc1ccc(/C=N/NC(=O)c2[nH]ncc2Br)c(O)c1	98.6*	58.3	-17.0	48.9
CCCN(CCC)S(=O)(=O)c1ccc(C(=O)Nc2nnc(CSC)o2)cc1	-2.7	13.8	-15.2	-5.5
CCN(CCNC(=O)C1CCCN(Cc2nc(-c3ccc(OC)cc3)oc2C)C1)c1ccccc1 (stereo not drawn)	50.7*	49.7	-24.9	20.5
CCOc1ccc(CCNc2nc3ccccc3n3cnnc23)cc1OCC	.	5.3	.	.
Oc1ccc2ccccc2c1/C=N/Nc1nnc(-c2ncc[nH]2)c2ccccc12	100.4*	79.5*	-39.1	40.7
COC(=O)COc1ccc(S(=O)(=O)NCCC2=CCCCC2)cc1Cl	-5.4	58.5	-0.4	13.7
Cc1onc(-c2ccccc2Cl)c1C(=O)NC(=S)Nc1ccccc1F	41.1	68.1	11.8	70.5*
COc1ccccc1C1CC(c2ccccc2)=NN1S(=O)(=O)c1ccccc1 (stereo not drawn)	.	14.4	.	.
CCC(C(=O)Nc1ccsc1C(=O)OC)c1ccccc1 (stereo not drawn)	0.7	43.4	-1.1	-7.2
FC(F)(F)c1cccc(N2CCN(CC3CC=CCC3)CC2)c1 (stereo not drawn)	93.1*	37.2	-11.3	5.2
O=C(CSc1n[nH]c(-c2ccccc2)n1)NCc1cccc(C(=O)O)c1	-9.9	-3.1	-0.3	-4.6
Cn1c(C(C#N)C(=O)Cc2cccc3ccccc23)nc2ccccc21 (stereo not drawn)	-9.2	74.6*	1.1	4.4
COc1ccc(-n2nnnc2/C=C\Nc2ccc(C)cc2)cc1	.	-3.6	.	.
O=C(Nc1ccccc1)c1ccccc1OCc1cccc([N+](=O)[O-])c1	54.6*	24.5	4.0	-10.1
CC(C)Cc1cc(CN2CCC(CO)(Cc3cccc(C(F)(F)F)c3)CC2)[nH]n1	85.4*	31.1	-30.7	-1.3
Cc1cc(-c2nnc(CCC(=O)N(CC3CCC3)CC3CCCO3)o2)no1 (stereo not drawn)	-1.9	-21.3	3.8	-12.9
COc1ccc(CNc2nc3ccccc3n2Cc2ccc(Cl)cc2)cc1OC	9.2	46.2	-17.4	37.7
CCN(CC)S(=O)(=O)c1cccc(C(=O)Nc2cccc(C)c2)c1	62.0*	17.5	-16.7	6.0
COC(=O)c1cccc(NC(=O)CCc2ccccc2)c1	-8.3	-15.6	-5.8	-2.6
CCc1ccc(CCC(=O)Nc2ccccc2C(=O)O)o1	-5.5	-35.8	38.1*	77.3*
Cc1ccc(-c2csc(NC(=O)c3ccc(S(=O)(=O)N4CCc5ccccc54)cc3)n2)cc1	100.0*	8.1	16.6	5.0
CN1C(=O)COc2ccc(C(=O)c3oc4ccccc4c3-c3cnc4c(c3)COc3ccccc3-4)cc21	31.9	-5.7	-5.3	3.6
NC(=O)C1(N2CCCCC2)CCN(C(=S)Nc2ccc(F)c(Cl)c2)CC1	0.2	21.3	-3.8	11.5
COC(=O)C1=C(C(=O)OC)[C@@H]2N(C)c3ccccc3[C@@]23C[C@@H](C(=O)OC)N(C(=O)c2ccc(Br)cc2)C3=N1	.	-14.4	.	.
CC(C)NC(=O)C1CCN(c2ccc(S(=O)(=O)N3CCOCC3)cc2Cl)CC1	.	6.8	.	.
SMILES	L major viab	CHOP inh	Arbovirus anti	WT yeast gro inh
COCCNCCCCOc1ccc(Br)cc1C	99.6*	-0.6	-34.2	14.9
Cc1ccc(C(=O)Nc2cc3c(oc2=O)CCCC3=O)cc1	-2.7	-18.6	-3.3	3.0
COc1ccc(/C=N/NC(=O)c2[nH]c(C)c(C(=O)N/N=C/c3ccc(OC)cc3)c2C)cc1	-1.8	18.4	1.3	17.5
CC1CCN(CCCNC(=O)c2cc3c(=O)n(C)c4ccccc4c3n2C)CC1	62.6*	1.9	12.4	16.1
CN(C)Cc1c(O)ccc2oc(Cc3ccccc3)cc12	76.9*	25.8	-3.3	8.0
COc1cccc(Cn2c(Oc3cccc(C)c3)nc3c2c(=O)n(C)c(=O)n3C)c1	23.0	78.7*	-4.7	56.5
CCOc1cc(/C=C/c2ccc3cccc([N+](=O)[O-])c3n2)ccc1OCC(=O)N(C)C	-0.8	13.4	-5.2	-7.3
COc1ccc(C(C(=O)NC2CCCC2)N(Cc2ccc(C)cc2)C(=O)c2ccn[nH]2)cc1OC (stereo not drawn)	-7.7	-16.5	1.4	42.9
CC(C)(C)NCCOCCOc1ccc(Cl)cc1C(C)(C)C	91.0*	50.4	-13.3	43.1
Cc1ccc(S(=O)(=O)N2CCOCC2)cc1C(=O)Nc1nc(-c2cccnc2)cs1	-0.5	29.9	-1.2	2.4
COc1ccc(Cn2nnnc2C(C(C)C)N(Cc2ccco2)Cc2cccs2)cc1 (stereo not drawn)	77.5*	46.8	-38.7	1.8
Cn1c(=O)c2c(nc(SCCN3CCCCC3)n2Cc2ccc(Cl)cc2)n(C)c1=O	90.2*	.	-24.4	5.2
C=CCn1c(C)nc2c(sc3nc4c(cc32)COC(C)(C)C4)c1=O	.	-5.5	.	.
CCCCN(C(=O)c1ccc(Cl)c([N+](=O)[O-])c1)c1c(N)n(CCC)c(=O)[nH]c1=O	-2.3	-0.5	-6.9	-3.4

From PubChem
